Screening results deposited in PubChem BioAssay by several laboratories.
Shown are actives, neighbours in structure and some others; about 2.9% of the full set was active somewhere.
KKLEB tox = cytotoxicity in KKLEB CF airway cells, primary screen, cytotoxicity control for CF NF-kB inhibitor project, cell-based, uHTS, fluorescence assay plates. KKLEB CF airway cells viability, ATPlite luminescence, overnight; active compounds read low; cells stimulated with P. aeruginosa culture filtrate. activity change (cytotoxicity), % at 5 µM. 0.36% of 360,000 active. AID 602141, 2011;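 active = corrected activity change at or below -50% at 5 µM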
CF NFkB inh = inhibitors of PAF-induced NF-kB signaling, primary screen, cell-based, GFP fluorescence, uHTS | KKLEB NF-kB-GFP reporter, GFP fluorescence overnight | inhibition, % at 5 µM | 0.86% of 360,000 active;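 active = at least 50% inhibition at 5 µM, scaled per plate between neutral and stimulator controls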;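 note: PAF is a Pseudomonas aeruginosa culture filtrate used as stimulus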
Shn3 3UTR inh = reduction of Shn3 3'UTR firefly luciferase signal, primary screen, Schnurri-3 inhibitor project, cell-based, Clone20 osteoblasts, set 2; inhibition, % at 12.5 µM; 0.52% of 360,000 active; Clone20 osteoblast Shn3 3'UTR firefly luciferase, 24 h; AID 588674, 2011;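 active = mean inhibition of at least 75% with every replicate also reaching 75%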
EBV LMP1 NFkB = EBV LMP1-driven NF-kappaB luciferase reporter inhibitors, primary screen, cell-based, luminescence, single point | LMP1-induced NF-kappaB luciferase reporter cells | 0.69% of 350,000 active | inhibition, % at 12.5 µM | AID 504558, 2011; in the data active = inhibition above about 41%
HIF-2a block = HIF-2a reporter inhibitors, primary screen, luminescence, 786-0 RCC cells; 786-0 RCC cells HIF-2a reporter, luciferase luminescence, overnight; inhibition, % at 18.8 µM; 0.72% of 360,000 active;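 active = inhibition of the luminescence signal of 40% or more relative to plate controls, in a single-dose primary screen at 18.75 µM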
Peg3 prom inh = Peg3 promoter-driven luciferase inhibitors, primary screen, cell-based, HeLa, luciferase luminescence; HeLa PEG-Prom luciferase reporter, overnight; inhibition, % at 20 µM; 1.7% of 360,000 active; AID 588405, 2011;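 active = inhibition of at least 50% at 20 µM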
A number is an active result; 0 = inactive; - = no result given.

SMILES | KKLEB tox | CF NFkB inh | Shn3 3UTR inh | EBV LMP1 NFkB | HIF-2a block | Peg3 prom inh
O=S(=O)(c1ccc2c(c1)CCC2)N1CCNCC1 | 0 | 0 | 0 | 0 | 0 | 0
COC(=O)CCCC[C@@H]1SC[C@@H](NC(=O)OC)[C@@H]1NC(=O)OC | 0 | 0 | 0 | 53 | 0 | 0
COc1ccc(Cl)cc1Nc1nc(N)c2ccccc2n1 | 0 | 0 | 0 | 0 | 0 | 0
COc1ccc(-c2cc(NC=O)c3ncc(-c4ccc(OC)c(OC)c4)n3c2)cc1OC | 0 | 0 | 0 | - | 0 | 58
Cc1cccc(S(=O)(=O)NNC(=O)c2sc(C)nc2C)c1 | 0 | 0 | 0 | 0 | 0 | 0
O/C(=C\c1nc2ccccc2[nH]1)c1cccs1 | 0 | 0 | 0 | 0 | 0 | 0
Cc1ccc(N/C=C/C(=O)c2cccs2)cc1 | -54 | 0 | 0 | 0 | 0 | 0
COc1cc2c(cc1NC(=O)c1cc(-c3ccccn3)nc3ccccc13)oc1ccccc12 | 0 | 0 | 0 | 0 | 0 | 0
Cc1ccccc1NC(=O)COc1coc(CN2CCN(c3ccccc3)CC2)cc1=O | 0 | 0 | 0 | 0 | 0 | 0
COCCn1c(SCC(=O)NNC(=O)c2ccccc2)nc2ccccc21 | 0 | 0 | 0 | 0 | 0 | 0
COc1cc(CC2C(=O)OCC2C(=O)c2ccc3c(c2)OCO3)cc(OC)c1OC (centres undefined) | 0 | 0 | 0 | 0 | 0 | 0
Cc1ccc(NC(=O)c2ccccc2NS(=O)(=O)c2ccc(F)cc2)cc1S(=O)(=O)N1CCCCC1 | 0 | 0 | 0 | 0 | 0 | 52.5
Cc1ccnc(N2C(=O)c3ccccc3C2=O)c1 | 0 | 0 | 0 | - | 0 | 0
CCOc1cc(/C=C/C(=O)Nc2ccc(C(=O)NCCN(CC)CC)cc2)ccc1OCC(C)C | 0 | 0 | 0 | 0 | 0 | 104
O=C(O)CCN1C(=O)C2C3c4ccccc4C(c4ccccc43)C2C1=O (centres undefined) | 0 | 0 | 0 | 50 | 0 | 0
CN1CCC(=O)N([C@H](CN=[N+]=[N-])Cc2ccccc2)CC1 | 0 | 0 | 0 | 0 | 0 | 0
CCOc1ccc(-n2c(-c3ccc(OC)cc3)c[n+]3c2CCCCC3)cc1 | 0 | 0 | 85 | 0 | 0 | 0
Cc1cc(C)c(C(=O)N2CCCC(CNC(=O)C3(c4ccc(Cl)cc4)CC3)C2)c(=O)[nH]1 (centres undefined) | 0 | 0 | 0 | 0 | 0 | 0
CCC(=O)Nc1cccc(-c2ccc(N3CCC(C)CC3)nn2)c1 | -55 | 0 | 0 | 0 | 0 | 0
Cc1c(C#N)sc(C(N)=O)c1C | 0 | 0 | 0 | 0 | 0 | 0
Cc1ccc(-c2nc3c(Cl)cc(C(F)(F)F)cn3c2Cc2ccsc2)cc1 | - | - | - | - | 0 | -
COc1cc(OC)cc(C(=O)NC(=S)Nc2cc3oc4ccccc4c3cc2OC)c1 | -51.9 | 54.8 | 0 | 0 | 0 | 0
Cc1cccc(C)c1NC(=O)C1(C)CN(S(C)(=O)=O)CC(=O)N1CCCn1ccnc1 (centres undefined) | - | - | - | - | 0 | -
C/C(=N\NC(=O)C(C)Oc1ccc([N+](=O)[O-])cc1)c1ccccn1 (centres undefined) | 0 | 0 | 83 | 0 | 0 | 0
Cc1cccc(Cn2nc(-n3cccc3)c3c(C)cc(C)nc32)c1 | 0 | 0 | 0 | 47.0 | 0 | 0
SMILES | KKLEB tox | CF NFkB inh | Shn3 3UTR inh | EBV LMP1 NFkB | HIF-2a block | Peg3 prom inh
O=C(CC12CC3CC(CC(C3)C1)C2)N/N=C/c1ccncc1 | 0 | 0 | 0 | 0 | 0 | 0
COc1ccccc1CN(Cc1nc2ccccc2c(=O)[nH]1)S(=O)(=O)c1ccc2ccccc2c1 | 0 | 0 | 0 | 0 | 0 | 58
COc1cc(NC(=O)CSc2nc(C3CC3)nc3ccccc23)cc(OC)c1 | 0 | 0 | 0 | 0 | 0 | 98.7
COc1ccc(C(=O)NC(C(=O)NCCc2ccc3c(c2)OCCO3)C(C)C)cc1 (centres undefined) | 0 | 0 | 0 | 0 | 0 | 0
Cc1nnsc1C(=O)NC(C)c1ccccc1 (centres undefined) | 0 | 0 | 0 | 0 | 0 | 0
O=C(c1ccncc1)N1CCc2ccccc2C1 | 0 | 0 | 0 | 0 | 0 | 0
CCCCOc1ccc2c(c1)/C(=C(\C(Cl)=C(Cl)Cl)[N+](=O)[O-])N2 | 0 | 0 | 0 | 44 | 0 | 0
O=C(/C=C/c1cccc([N+](=O)[O-])c1)c1cccs1 | 0 | 0 | 0 | 0 | 0 | 99
Cc1nc(N)nc(N)c1/C=C/C(C)(C)c1ccc(Cl)cc1 | 0 | 0 | 0 | 46 | 0 | 0
Cc1ccc2nc(N(CCCN(C)C)C(=O)CCc3ccccc3)sc2c1 | 0 | 0 | 0 | 0 | 0 | 53
Cc1cccc(CSc2nc(N)c(C#N)c(-c3cccs3)c2C#N)c1 | 0 | 0 | 0 | 0 | 0 | 63
COC(=O)COc1ccc(S(=O)(=O)NCc2ccc3c(c2)OCO3)cc1 | 0 | 0 | 0 | 0 | 0 | 0
CCN(CC)CCNC(=O)c1ccc(NC(=O)c2ccc(Cl)c(S(=O)(=O)N3CCCCCC3)c2)cc1 | 0 | 0 | 0 | 0 | 0 | 87.6
COc1ccc(NC(=O)CCNS(=O)(=O)c2cc(Br)ccc2Br)cc1S(N)(=O)=O | 0 | 0 | 0 | 0 | 0 | 0
CN(C)c1ccnc2sc(C(N)=O)c(N)c12 | 0 | 91 | 0 | 56 | 0 | 0
COc1ccc(S(=O)(=O)NC(=O)C2(C)CCN2C(=O)C2(c3ccc(Cl)cc3)CCC2)cc1 (centres undefined) | 0 | 0 | 0 | - | 0 | 0
CCCCCCCCC1=NCCc2c1[nH]c1ccccc21 | 0 | 0 | 0 | 0 | 0 | 91
Cc1c(C)n(C(=O)CSc2nncn2C)c2ccccc12 | 0 | 0 | 0 | 0 | 0 | 0
O=C(Nc1ncccc1O)c1ccc(OCC2CCCO2)cc1 (centres undefined) | 0 | 0 | 0 | 76 | 0 | 0
CCc1nc2ccc(C(=O)NCc3cccs3)cn2c1N(CC)Cc1cccc(Br)c1 | 0 | 0 | 0 | - | 0 | 56.6
O=C1/C(=C\c2ccccc2)SC(=S)N1CCC(=O)N1CCCCC1CCO (centres undefined) | 0 | 0 | 0 | 0 | 0 | 0
CCOC(=O)Nc1ccc2c(c1)C(=NO)c1ccccc1-2 | 0 | 0 | 92 | 0 | 0 | 0
OC(CNCCc1ccc(Cl)cc1)COc1ccc2ccccc2c1 (centres undefined) | 0 | 0 | 0 | 0 | 0 | 66.7
CCOC(=O)c1cc(-c2ccccc2)n(CC(=O)Nc2cccc(OC)c2)c1C | 0 | 0 | 0 | 53.2 | 0 | 0
